According to the supplement of paper PMC6555819:

These sequences were tested on LXRb homodimer (NR concentration 270 nM) (assay: PBM binding z-score (relative to random genomic background probes); higher = stronger binding; sequences stand for … in GC…GCGATTGACAGCGTAGAATGAAGG).
Summary of the method: (§1)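 Binding buffer was PBS pH 7.4 with 2% milk, 0.02% Triton X-100, 1 mM DTT, 0.2 mg/mL BSA and 0.4 mg/ml salmon testes DNA. In it, ligand-free nuclear receptor dimers were incubated 1 h on custom Agilent 4×180K protein-binding microarrays carrying double-stranded probes. Antibodies against each partner (one per run) detected binding, and z-scores were calculated against random background probes after regression normalization of scanned fluorescence.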
TCTTGTAGGTCAGCAGGTTAAGAAAGCTGGCCAA was tested, and the PBM binding z-score was 0.418.
For TAGCCTAGGTCATTCAGGGCCCAGTATAGAAAGC, the PBM binding z-score was 0.858.
AATATAGGGTCACTAGGCCAGAGTAGGTACGAAT gave a PBM binding z-score of 0.704.
CCTCCGAGGACAACAGGAGGTCAGAGCTGCCAGA gave a PBM binding z-score of -0.302.
With CCTAGCTGGTCAAGGTCACACACGCTATAGGTAC the PBM binding z-score was 0.392.
ATCGAAAGGTCGTCAGGTGAGTATACAGAAAGGC showed a PBM binding z-score of 0.804.
In the case of ATCGAAAGGTCGTGAGGTGAATATACAGAAAGGC, the PBM binding z-score is reported as 0.583.
TGAATGAGGTTATAAGAGCAGGGAACGTTGCAAA gave a PBM binding z-score of -0.0285.
CCTAGTTGGCCAGGAGGTCACACACCGGATATGA gave a PBM binding z-score of 0.178.
In the case of AGTCAAAGTTCACTAGGTAACGTCAGATTCAGCT, the PBM binding z-score is reported as 0.994.
Work on AGAACGAGGGCACGCTGAGTAGATAGCAGAGTAG yielded a PBM binding z-score of -0.892.
TCAGACAGGTGATGGTAACTCAGGTACGCAGTCG gave a PBM binding z-score of -0.117.
Sequence CCTCGGAGGACAAGAGGAGGTCAGAGCTGCCAGA has a PBM binding z-score of -0.815.
In the case of ATATGTAGGTTATCGGGTAATTCAGTTTGCGCAT, the PBM binding z-score is reported as 0.955.
For GCTATTAGTTGAAAGCGCAACCGAATGATTCTCG, the PBM binding z-score was -0.315.
Sequence CGGCAAAGTTCAAGGTAACGTAACAGAAAGCAGC has a PBM binding z-score of -0.0277.
Sequence ATACCAAGGTGATCGTGAGGTTGTTGATACTAAC has a PBM binding z-score of -0.241.
With ACAGACAGGTGAGTGAAGGTACCTCAGCTGGACG the PBM binding z-score was -0.777.
Work on GGAACGACGGCATTCGAGTTGATAGCATGGCGAT yielded a PBM binding z-score of -1.04.
TCGCGTAGGTTACCAATGGGGCATTCAGCTTTCT gave a PBM binding z-score of -0.67.
In the case of TTACCAAGGTAAGCTGAGGTCGTTGATCCAACTC, the PBM binding z-score is reported as -0.769.
CCTACTGGGCCACGAAAGGTCAGTGATTCAGTGA showed a PBM binding z-score of -0.661.
In the case of GCTTCTAGATCAAGGTTAAGAAAGACTAAGCTAA, the PBM binding z-score is reported as -0.427.
In the case of ACGATTAGTTGAGACGAGGGCAACCGATAGGTTG, the PBM binding z-score is reported as -0.463.
With ATATGTAGGTGAGCTGGGGTCATTCAGACTAGGC the PBM binding z-score was 0.598.
CCTAGTTGGTCAGGAGGTCTCACACCGGATATGA was tested, and the PBM binding z-score was -0.246.
CTCGAAAGGTCGTGCTCAGGTGAGGATACCAAAC gave a PBM binding z-score of -0.12.
For CCGGCTGGGGCAAGGTTACCATAACGCACAGCCA, the PBM binding z-score was -1.36.
For CCGACTGGGGCATAAGGTTACCATAAGCCAGCCC, the PBM binding z-score was -1.33.
Work on GCGACTGGGGCACAGCAGGTTACCATAAGGTTGG yielded a PBM binding z-score of -1.1.
With AGTCAAAGTTAAGGACGAGGTAACGTAAAGCACG the PBM binding z-score was -0.644.
In the case of CGTCCAAGGTCAACGTCAGTGAAAGAGACTCGAA, the PBM binding z-score is reported as 0.597.
ACAGACAGGTGAGTGAATGTAACTCAGCTGGACG was tested, and the PBM binding z-score was -0.454.
GCTGCTAGGTCAACTGATGGTCAGATAAAGCTCG gave a PBM binding z-score of 0.348.
In the case of TGAATGAGGTTATAGGATCAGGGAACGTTGCAAA, the PBM binding z-score is reported as -0.108.
TAGTCTAGGTCATTGGGCCAGTATAGTACGCATC was tested, and the PBM binding z-score was 2.53.
Work on CCAACTGGGCCAAAGGTCATTGATTCCAATGCTC yielded a PBM binding z-score of 0.383.
AGCCAAAGTTCATCTAGGTAACGTAAGATATGCT was tested, and the PBM binding z-score was 1.41.
TCATATAGGTCATACAGGTGAAAGTCGGCATCTA showed a PBM binding z-score of 1.72.

These sequences were tested on PPARa:RXRa (NR concentration 270 nM, RXRa partner concentration 90 nM) in the same assay as above.
Summary of the method: as §1
For TCTTGTAGGTCAGCAGGTTAAGAAAGCTGGCCAA, the PBM binding z-score was 4.35.
TAGCCTAGGTCATTCAGGGCCCAGTATAGAAAGC showed a PBM binding z-score of 3.62.
For AATATAGGGTCACTAGGCCAGAGTAGGTACGAAT, the PBM binding z-score was 5.67.
Work on CCTCCGAGGACAACAGGAGGTCAGAGCTGCCAGA yielded a PBM binding z-score of 2.02.
For CCTAGCTGGTCAAGGTCACACACGCTATAGGTAC, the PBM binding z-score was 4.23.
Sequence ATCGAAAGGTCGTCAGGTGAGTATACAGAAAGGC has a PBM binding z-score of 4.7.
Work on ATCGAAAGGTCGTGAGGTGAATATACAGAAAGGC yielded a PBM binding z-score of 5.66.
In the case of TGAATGAGGTTATAAGAGCAGGGAACGTTGCAAA, the PBM binding z-score is reported as 2.86.
Sequence CCTAGTTGGCCAGGAGGTCACACACCGGATATGA has a PBM binding z-score of 4.15.
For AGTCAAAGTTCACTAGGTAACGTCAGATTCAGCT, the PBM binding z-score was 4.68.
Work on AGAACGAGGGCACGCTGAGTAGATAGCAGAGTAG yielded a PBM binding z-score of 2.15.
TCAGACAGGTGATGGTAACTCAGGTACGCAGTCG gave a PBM binding z-score of 1.16.
CCTCGGAGGACAAGAGGAGGTCAGAGCTGCCAGA was tested, and the PBM binding z-score was 1.62.
ATATGTAGGTTATCGGGTAATTCAGTTTGCGCAT was tested, and the PBM binding z-score was 3.5.
GCTATTAGTTGAAAGCGCAACCGAATGATTCTCG was tested, and the PBM binding z-score was -0.41.
With CGGCAAAGTTCAAGGTAACGTAACAGAAAGCAGC the PBM binding z-score was 4.47.
Work on ATACCAAGGTGATCGTGAGGTTGTTGATACTAAC yielded a PBM binding z-score of 0.626.
In the case of ACAGACAGGTGAGTGAAGGTACCTCAGCTGGACG, the PBM binding z-score is reported as -0.49.
With GGAACGACGGCATTCGAGTTGATAGCATGGCGAT the PBM binding z-score was -0.735.
In the case of TCGCGTAGGTTACCAATGGGGCATTCAGCTTTCT, the PBM binding z-score is reported as 0.898.
TTACCAAGGTAAGCTGAGGTCGTTGATCCAACTC was tested, and the PBM binding z-score was 1.3.
CCTACTGGGCCACGAAAGGTCAGTGATTCAGTGA gave a PBM binding z-score of 3.53.
GCTTCTAGATCAAGGTTAAGAAAGACTAAGCTAA was tested, and the PBM binding z-score was 1.58.
ACGATTAGTTGAGACGAGGGCAACCGATAGGTTG was tested, and the PBM binding z-score was 0.252.
ATATGTAGGTGAGCTGGGGTCATTCAGACTAGGC gave a PBM binding z-score of 5.85.
With CCTAGTTGGTCAGGAGGTCTCACACCGGATATGA the PBM binding z-score was 0.135.
With CTCGAAAGGTCGTGCTCAGGTGAGGATACCAAAC the PBM binding z-score was 4.86.
CCGGCTGGGGCAAGGTTACCATAACGCACAGCCA was tested, and the PBM binding z-score was 1.09.
Work on CCGACTGGGGCATAAGGTTACCATAAGCCAGCCC yielded a PBM binding z-score of 1.75.
Sequence GCGACTGGGGCACAGCAGGTTACCATAAGGTTGG has a PBM binding z-score of 0.996.
For AGTCAAAGTTAAGGACGAGGTAACGTAAAGCACG, the PBM binding z-score was 0.245.
In the case of CGTCCAAGGTCAACGTCAGTGAAAGAGACTCGAA, the PBM binding z-score is reported as 5.64.
ACAGACAGGTGAGTGAATGTAACTCAGCTGGACG was tested, and the PBM binding z-score was 0.0946.
GCTGCTAGGTCAACTGATGGTCAGATAAAGCTCG was tested, and the PBM binding z-score was 3.87.
With TGAATGAGGTTATAGGATCAGGGAACGTTGCAAA the PBM binding z-score was 3.28.
Sequence TAGTCTAGGTCATTGGGCCAGTATAGTACGCATC has a PBM binding z-score of 4.28.
Work on CCAACTGGGCCAAAGGTCATTGATTCCAATGCTC yielded a PBM binding z-score of 6.66.
In the case of AGCCAAAGTTCATCTAGGTAACGTAAGATATGCT, the PBM binding z-score is reported as 4.86.
TCATATAGGTCATACAGGTGAAAGTCGGCATCTA gave a PBM binding z-score of 5.68.
